About 2,700 (4%) of roughly 68,000 compounds showed an effect of 50% or more. For the sample, strong results were picked, then their nearest neighbours and some compounds at random.
These compounds were tested on Plasmodium berghei (assay: Screen against P. berghei liver stage (PbLuc), transformed with Luciferase, at 2uM). Settings: tested at 2 uM.
Format: functional, HepG2

Row | Compound | INHIBITION
1 | CN(Cc1ccsc1)C(=O)CN1CCOC(Cn2cccn2)C1 (stereo not given) | 62.46%
2 | OC(c1ccccn1)C1CCN(Cc2cc3n(n2)CCNC3)CC1 (stereo not given) | 60%
3 | CC(C)C(C#N)N1CCN(Cc2nccn2CC(F)(F)F)CC1 (stereo not given) | -16.4%
4 | CC1=Nc2c(c(=O)[nH]n2C(C)C)C(c2ccc(F)c(F)c2)S1 (stereo not given) | -52.59%
5 | CC(C)c1nnc2n1CCN(C(=O)c1ccc(Cn3cccc3)cc1)C2 | 15.08%
6 | CNc1cccc(C2CCCN(C(=O)c3cccnc3)C2)n1 (stereo not given) | -23.48%
7 | Cc1nc(CNc2ncc(Br)cn2)n[nH]1 | 33.78%
8 | O=C(Cc1ccc(F)cc1)N1CCn2cc(Cn3cncn3)nc2C1 | 37.2%
9 | Cc1ccc(C(=O)N2CC[C@@]3(O)CCCC[C@H]3C2)cc1 | 16.45%
10 | CCNc1c(NC(=O)NCCOC)c(=O)oc2ccccc12 | -25.41%
11 | Cc1nn(C)c(C)c1CC(=O)N1CCC(N(C)c2cccnn2)CC1 | -48.87%
12 | CC(C)[C@@H]1CN(C(=O)CN(C)Cc2ccccc2)C[C@H]1C(=O)O | 35.46%
13 | CCCS(=O)(=O)N1C[C@@H]2C[C@H](C(=O)N3CCCC3)[C@H](C1)O2 | 22.71%
14 | O=C1CSC(c2ccc(O)cc2)c2sccc2N1 (stereo not given) | 17.94%
15 | Cc1cccc(C(C(=O)N(C)CCc2cn[nH]c2)N(C)C)c1 (stereo not given) | 67.28%
16 | Cc1ccsc1C(O)CNS(=O)(=O)Cc1ccc(F)cc1 (stereo not given) | -10.98%
17 | COCCO[C@H]1CCN(c2cc(OC)ncn2)[C@H]1Cc1cccnc1 | 3%
18 | COc1cccc(CC2(C(=O)O)CCN(c3ccc(Cl)cn3)CC2)c1 | 7.67%
19 | COc1ccc(CN2CC[C@H](O)[C@@H]2Cc2cnn(C)c2)cc1 | -10.92%
20 | Cn1cc(C(=O)CC2CCCN2C(=O)c2ccc(Cl)cn2)cn1 (stereo not given) | 24.55%
21 | CN(C)CCCC(=O)NC1CC(C)(C)Cc2nc(C(C)(C)C)ncc21 (stereo not given) | 35.56%
22 | O=C(c1cnccn1)N1CCCC(Cc2cncc3ccccc23)C1 (stereo not given) | 99.92%
23 | C[S+]([O-])CCNC(=O)Nc1cc(F)ccc1-n1cccn1 (stereo not given) | 58.14%
24 | COc1ccc(C(C)NCc2ccc(OC)c(OC)c2OC)cc1F (stereo not given) | -6.67%

Row | Compound | INHIBITION
25 | CCOCC(=O)N1C[C@@H]2CC[C@H]1CN(C(=O)c1ccncc1)C2 | -3.87%
26 | Cc1ccccc1N1CCN(C(=O)CC(C)C)CC1 | 56.49%
27 | CN(CCCc1ccccc1)C(=O)c1cn2c(n1)CNCC2 | -12.28%
28 | O=C(C1CCOCC1)N1C[C@@H]2[C@@H](C1)OCC(=O)N2Cc1ccncc1 | -25.8%
29 | CC(C)(C)NC(=O)CN1CCCC(c2ccc(C(=O)O)cc2)C1 (stereo not given) | 31.27%
30 | CCc1ccc(S(=O)(=O)Nc2ccncc2)s1 | -13.03%
31 | OC1CCN(c2cnnc3ccccc23)CC1 | -1.81%
32 | CCC(NC(=O)c1cc(NC(C)=O)ccc1Cl)c1cc(C)ccn1 (stereo not given) | 57.75%
33 | CCCc1cc(CN(C)C2CCSCC2)n[nH]1 | 36.28%
34 | C=C(C)CN(CC)Cc1nc(CC)no1 | 29.39%
35 | C=C(C)CNC1CCCN(Cc2noc(C3CC3)n2)C1 (stereo not given) | -36.58%
36 | Cc1cc(NCc2cc(C)oc2C(F)(F)F)n2nc(C)cc2n1 | 51.77%
37 | Cc1ncsc1CN1C[C@@H]2CCCO[C@@H]2[C@H](N(C)C(C)C)C1 | -10.13%
38 | Cn1nc(Br)c2c(NCCS(N)(=O)=O)ncnc21 | 20.21%
39 | Cc1cc(C)c(CCNC(=O)CN2CCCN(C(N)=O)CC2)c(C)c1 | 66.74%
40 | CCn1cnnc1C1CCN(C(=O)Cc2ccc(OC)c(F)c2)CC1 | 77.01%
41 | CC(C)(C)n1ncc2c(=O)[nH]c(N3CCN(CC(F)F)CC3)nc21 | 66.74%
42 | Cc1noc(-c2ccc(N3CCCC(C(=O)c4nccn4C)C3)nc2)n1 (stereo not given) | 58.53%
43 | CN(C)Cc1nn(C)c2c1CCN(C(=O)c1cccnc1)C2 | 47.97%
44 | COc1ccc(-c2nc3c([nH]2)CCCNC3=O)cc1OC | 75.76%
45 | CCOc1ccc(C(=O)N2CCCC2c2cnn(C)c2)cn1 (stereo not given) | -1.02%
46 | Cc1cnn(CCC(=O)N2CCN(C(=O)C(C)C)[C@@H]3CS(=O)(=O)C[C@@H]32)c1 | 34.52%
47 | CSc1ccc(-c2noc(CN(Cc3ccccc3)C(C)C)n2)cc1 | 28.97%
48 | Cc1ncsc1-c1nc(Cc2cccs2)nn1C1CCN(C)CC1 | 43.44%

Row | Compound | INHIBITION
49 | CC(C)CN1CCC2(C=C(C(=O)NC3CC3)c3ccccc32)CC1 | -14.63%
50 | CC(C)C(c1cccnc1)N(C)C(=O)Cc1ccc(O)cc1 (stereo not given) | 39.44%
51 | N#Cc1ccc(CNC(=O)NC2CCN(CC(F)F)CC2)cc1 | -39.58%
52 | Cc1ccc(-c2nc(CN3CCn4c(nnc4C4CC4)C3)cs2)o1 | -110.74%
53 | Cc1noc(C)c1CNC(=O)N(C)C1CCN(c2ccccc2)C1=O (stereo not given) | -7.88%
54 | CC(O)c1cccc(OCc2ccon2)c1 (stereo not given) | 46.28%
55 | O=C(C1CCCCC1)N1CCC2(COc3ncccc3S(=O)(=O)N2)C1 (stereo not given) | -15.49%
56 | Cc1nc(C)c(C(=O)N2CCCC(c3cnccn3)C2)s1 (stereo not given) | 38.65%
57 | CCS(=O)(=O)c1ncc(CN(C)Cc2ccccn2)n1CCOC | -40.94%
58 | Cc1nc(CO[C@@H]2CN(Cc3cccs3)[C@@H]3COC[C@@H]32)cs1 | 26.01%
59 | O=C(c1ccc2c(c1)OCO2)N1CCC[C@]2(C[C@H](OCC3CC3)CO2)C1 | 10.43%
60 | COCCN(Cc1ccncc1)C(=O)C1COc2c(cccc2OC)C1 (stereo not given) | 45.82%
61 | COc1cc2cc(C(=O)NCC(=O)O)n(C)c2c(OC)c1OC | 16.47%
62 | CC(=O)NCCCSC1CCCN(c2ccccc2F)C1=O (stereo not given) | 9.13%
63 | CCC1CN(CCC(=O)N(C)C)CCN1CCOC (stereo not given) | -7.41%
64 | Cc1cccc(C2(O)CCN(Cc3ccccc3N3CCCC3)CC2)c1 | 4.06%
65 | OC1(c2ccccc2F)CCN(Cc2ccccc2N2CCCC2)CC1 | 14.73%
66 | Cc1nc(-c2cc(Cl)cc3c2OC(CN)C3)c[nH]1 (stereo not given) | 26.74%
67 | CN(C)C[C@@H]1CN(C(=O)c2cc(F)ccc2F)C[C@@H]1CO | -0.3%
68 | CN1CCCN(C(=O)c2cccc(S(=O)(=O)NCC3(C)COC3)c2)CC1 | -35.07%
69 | CCc1ccc(CN2CCC3(CCCN(C(=O)c4cnccn4)C3)C2)o1 (stereo not given) | -26.14%
70 | COCc1ccccc1C(=O)N1CCCC(n2nc(C)cc2C)C1 (stereo not given) | 21.91%

— ChEMBL document CHEMBL4513216, “Probing the Open Global Health Chemical Diversity Library for Multistage-Active Starting Points for Next-Generation Antimalarials” (ACS Infect Dis, 2020)
